Source: the supplement of paper PMC11150407
Structures can show the parent of a compound that is named as a salt. Among all 2,100 compounds or so, about 180 (8.6%) showed an effect of 50% or more. Only a selection was taken, and strong results are over-represented in it overall.

System: MOLM1 and UCSD/AML1 (averaged)
Assay: cell viability relative to DMSO control (POC); higher = less growth inhibition
Settings: 1 µM; 72 h
Description: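 Primary viability screen in the 3q26 EVI1-high AML cell lines MOLM1 and UCSD/AML1 (1.5e3 cells/well, 384-well), compounds at 1 uM for 72 h. ATP CellTiter-Glo read-out given as percent of viable cells over DMSO control (POC), averaged over duplicates. DMSO was the negative control and 5 uM etoposide the positive control. This mapping covers the MicroSource Spectrum and Selleck anticancer libraries (drug names).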

Row | SMILES | cell viability [%]
1 | Cc1[nH]c(/C=C2\C(=O)Nc3ccc(S(=O)(=O)N(C)c4cccc(Cl)c4)cc32)c(C)c1C(=O)N1CCN(C)CC1 | 62.8
2 | CCN(CC)CCNC(=O)c1c(C)[nH]c(/C=C2\C(=O)Nc3ccc(F)cc32)c1C [Sunitinib Malate (Sutent)] | 32.9
3 | Cc1[nH]c(/C=C2\C(=O)Nc3ccc(S(=O)(=O)Cc4c(Cl)cccc4Cl)cc32)c(C)c1C(=O)N1CCC[C@@H]1CN1CCCC1 | 92.1
4 | CC(=O)Oc1cc(-c2coc3cc(OC(C)=O)c(OC(C)=O)c(OC(C)=O)c3c2=O)cc(OC(C)=O)c1OC(C)=O | 93.9
5 | CC(=O)O[C@@H]1CC2C(C)(C)[C@H](O)C=C[C@]2(C)C2CC[C@@]3(C)[C@H](c4ccoc4)OC(=O)C4OC43[C@@]21C (stereo partly specified) | 98.8
6 | O=c1c2ccccc2oc2ccccc12 | 101
7 | CC(=O)Nc1nc(C)c(-c2ccc(Cl)c(S(=O)(=O)NCCO)c2)s1 | 56.6
8 | Nc1ccccc1NC(=O)c1ccc(CNC(=O)OCc2cccnc2)cc1 [Entinostat (MS-275, SNDX-275)] | 12.6
9 | Nc1ccccc1NC(=O)c1ccc(CNc2nccc(-c3cccnc3)n2)cc1 [Mocetinostat (MGCD0103)] | 4.85
10 | O=C(CCNNC(=O)c1ccncc1)NCc1ccccc1 | 90.2
11 | O=C(NCO)c1cccnc1 | 106
12 | COc1c2ccoc2c(OC)c2oc(=O)ccc12 | 115
13 | CC(NC(=O)c1ccccc1/N=C/c1c(O)ccc2ccccc12)c1ccccc1 (stereo unspecified) [Sirtinol] | 103
14 | CCc1cc(C(N)=S)ccn1 | 97.8
15 | CCc1ccc2c(O)c3c(cc2c1C(=O)OC)C(=O)c1c(O)ccc(O)c1C3=O | 102
16 | NC(=O)c1ccc(I)c([N+](=O)[O-])c1 [Iniparib (BSI-201)] | 103
17 | C[C@H]1COC2=C1C(=O)C(=O)c1c2ccc2c1CCCC2(C)C | 97.7
18 | C=C1C(=O)O[C@@H]2C[C@@]3(C)CCC[C@H](C)C3=C[C@H]12 | 74
19 | COc1cccc(O)c1O | 110

Row | SMILES | cell viability [%]
20 | C=CCn1c(=O)c2cnc(Nc3ccc(N4CCN(C)CC4)cc3)nc2n1-c1cccc(C(C)(C)O)n1 | 19.2
21 | CO[C@@H](C(=O)N1Cc2[nH]nc(NC(=O)c3ccc(N4CCN(C)CC4)cc3)c2C1)c1ccccc1 | 13.4
22 | CC(C(=O)O)[C@H]1CCC2C3CC=C4C[C@@H](O)CC[C@]4(C)C3CC[C@@]21C (stereo partly drawn) [3beta-HYDROXY-23,24-BISNORCHOL-5-ENIC ACID] | 109
23 | CNCc1ccccc1 | 104
24 | C=CC1=C(C)/C(=C/c2[nH]c(Cc3[nH]c(/C=C4\NC(=O)C(C)=C4C=C)c(C)c3CCC(=O)O)c(CCC(=O)O)c2C)NC1=O | 91.9
25 | C=CC(C)(O)CCC=C(C)CCC=C(C)C (mixture of isomers) | 93.6
26 | COc1cc(OC)c(/C=C/S(=O)(=O)Cc2ccc(OC)c(NCC(=O)O)c2)c(OC)c1 | 41.4
27 | NCCC(O)(P(=O)(O)O)P(=O)(O)O [Pamidronate Disodium] | 79.9
28 | COc1cc2c(cc1OC)Cc1cc(OC)c(OC)cc1Cc1cc(OC)c(OC)cc1C2 | 113
29 | CC1=CC(=O)C(C(C)C)=CC1=O | 97.2
30 | CC[C@@]1(O)C(=O)OCc2c1cc1n(c2=O)Cc2cc3c(CN(C)C)c(O)ccc3nc2-1 [Topotecan HCl] | 2.12
31 | CC[C@@]1(O)C(=O)OCc2c1cc1n(c2=O)Cc2cc3cc(O)ccc3nc2-1 | 7.32
32 | CCc1c2c(nc3ccc(OC(=O)N4CCC(N5CCCCC5)CC4)cc13)-c1cc3c(c(=O)n1C2)COC(=O)[C@]3(O)CC [Irinotecan] | 13
33 | CCc1c2c(nc3ccc(OC(=O)N4CCC(N5CCCCC5)CC4)cc13)-c1cc3c(c(=O)n1C2)COC(=O)[C@]3(O)CC [Irinotecan HCl Trihydrate (Campto)] | 15.9
34 | COc1cc(/C=C/CO)ccc1O | 87.7
35 | O=C(O)/C=C/C=C/c1ccc2c(c1)OCO2 | 109
36 | CC(=O)O[C@@H]1C[C@@]2(C)C(CC[C@@H]2C(C)=O)C2CCC3=CC(=O)CC[C@]3(C)C21 (stereo partly specified) | 91.1
37 | CC(N)C12CC3CC(CC(C3)C1)C2 (stereo unspecified) | 105
38 | COc1cc2c(cc1OC)C1(O)C(=O)c3ccc(O)c(C(=O)O)c3OC1CO2 (stereo unspecified) | 101

Row | SMILES | cell viability [%]
39 | COc1ccc2c(c1OC)OC[C@@H](c1ccc(OC)c(OC)c1OC)C2 | 113
40 | COc1cc(C)c(C(=O)Oc2cc(C)c(C(=O)O)c(O)c2C)c(O)c1C=O | 91.2
41 | C[C@H](N)C(=O)NC(Cc1ccccc1)C(=O)O (mixture of isomers) | 100
42 | CC1(C)CC2C1CC[C@]1(C)CCC3C(C(=O)O)CC(=O)O[C@@]32C1 (stereo partly specified) [3-HYDROXY-4-(SUCCIN-2-YL)-CARYOLANE delta-LACTONE] | 103
43 | C[C@@H]1C(=O)O[C@H]2C[C@@]34[C@H]5C[C@@H](C(C)(C)C)[C@]36[C@@H](OC(=O)[C@@H]6O)O[C@@]4(C(=O)O5)[C@]21O | 94.4
44 | COc1ccc([C@@H](C)C(=O)c2ccc(O)cc2O)cc1 | 112
45 | CC1(COc2ccc3c(c2)ncn3-c2ccc3cccc(N4CCC(N)CC4)c3n2)COC1 | 29.2
46 | C[C@@]12CCc3occc3[C@H]1CC[C@@]13C[C@@H](CC[C@H]12)[C@@](O)(CO)C3 | 89.6
47 | COc1c(-c2ccccc2)oc2c(ccc3occc32)c1=O | 97.3
48 | O[C@H]1[C@H](O)[C@@H](O)C2OC[C@H]1O2 | 110
49 | COc1ccc(-c2ccc3c(N4CCOCC4)nc(N4C[C@@H](C)O[C@@H](C)C4)nc3n2)cc1CO | 30.1
50 | COc1ccc(-c2ccc3c(N4CCOC[C@@H]4C)nc(N4CCOC[C@@H]4C)nc3n2)cc1CO | 23.6
51 | O=C(O)C(S)C(S)C(=O)O (stereo unspecified) | 115
52 | O=C1c2ccccc2C(=O)c2c1ccc(O)c2O | 95.7
53 | COc1ccc2c(=O)c(-c3cc4c(cc3OC)OCO4)coc2c1 | 99.7
54 | COc1ccc(-c2c(O)c3c(OC)c4c(cc3oc2=O)OC(C)(C)C=C4)cc1 | 93.5
55 | CC[C@H](/C=C/[C@@H](C)[C@H]1CC[C@H]2[C@@H]3CC=C4C[C@@H](O)CC[C@]4(C)[C@H]3CC[C@]12C)C(C)C | 107
56 | CC(C)=CCCC1(C)C=Cc2c(O)c3c(c(CC=C(C)C)c2O1)OC12C(=CCCC1C(C)(C)O[C@@]2(C/C=C(\C)C(=O)O)C(=O)O)C3=O (stereo partly specified) | 103
